This passage reports inhibition results from PubChem BioAssay AID1778 (Sanford-Burnham Center for Chemical Genomics, 2009).

As usually defined, the inhibition is the change of the read-out against control, counted positive when it falls.

Each structure is given as a SMILES string. In all, about 290,000 compounds went through this assay and about 260 (0.09%) were called active. This is one part of a sample in which actives are shown more often than they occur. Cut-off read from the data, not from the text of the source: active = inhibition above about 50%; inactive = the rest. Entries with a potency or affinity are not part of this list.

The target in this assay is Kappa-type opioid receptor (Homo sapiens) (UniProt P41145). As to the kind of experiment: kappa opioid receptor blockers – cell-based, luminescence, uHTS (AID 1778). Particulars: KOR beta-arrestin recruitment, antagonist mode, stronger effect = higher value; at 10 µM unless noted. (In general: Recruitment of arrestin is a read-out of receptor activation apart from second messengers.)
Chain of Kappa-type opioid receptor (Homo sapiens) (P41145 whole entry, looked up): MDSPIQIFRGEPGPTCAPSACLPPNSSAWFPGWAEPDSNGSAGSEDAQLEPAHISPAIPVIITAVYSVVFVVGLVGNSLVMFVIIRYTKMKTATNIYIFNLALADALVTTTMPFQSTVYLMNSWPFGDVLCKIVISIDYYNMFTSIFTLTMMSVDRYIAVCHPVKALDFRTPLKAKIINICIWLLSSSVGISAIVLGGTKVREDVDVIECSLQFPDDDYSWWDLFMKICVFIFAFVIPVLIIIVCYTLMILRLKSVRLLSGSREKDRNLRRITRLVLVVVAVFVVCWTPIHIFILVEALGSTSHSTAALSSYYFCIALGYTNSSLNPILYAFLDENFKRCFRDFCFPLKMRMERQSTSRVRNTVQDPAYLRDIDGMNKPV
Take `Cc1ccc(C)c(S(=O)(=O)N2CCC3(CC2)OCCO3)c1`: the inhibition was 11.1% (inactive).

Regarding `O=C(N/N=C/c1cc(Br)cc([N+](=O)[O-])c1O)c1ccc(NC(=O)c2ccc(F)cc2)cc1`, the inhibition was -22.2% (inactive).

As to `CN1CC(=O)N(CC(=O)NCc2ccc(F)cc2)c2ccccc2C1=O`, the inhibition was 3% (inactive).

Take `O=C(NC1(C(F)(F)F)OCCO1)c1ccc(F)cc1`: the inhibition was -28.6% [at 20 µM] (inactive).

For the compound `CC1CCCCN1C(=O)COc1ccccc1F` (configuration not stated), the inhibition was -32.6% [at 20 µM] (inactive).

Take `C/C(=N\NC(=O)c1ccccn1)c1ccc(Cl)cc1`: the inhibition is -13.1% (inactive).

For the compound `Cc1cc(C)cc(N2C(N)=NC(N)=NC2c2ccccc2F)c1` (configuration not stated), the inhibition was 1.5% (inactive).

In the case of `O=C(CCN1CCN(c2ccccc2)CC1)Nc1nccs1`, the inhibition was 11.6% (inactive).

As to `CN(Cc1cnn(-c2ccccc2)c1)C(=O)C1CCC(=O)N(C2CC2)C1` (configuration not stated), the inhibition was 9.1% (inactive).

For `Cc1ccc(C(=O)Nc2nnc(-c3ccco3)o2)cc1`, the inhibition was 14.7% (inactive).

As to `COc1cc(CNS(=O)(=O)c2ccc3c(c2)CC(C)N3C(=O)C2CCC2)cc(OC)c1OC` (configuration not stated), the inhibition is -10.7% (inactive).

Regarding `COc1ccc(N2C(=S)NC3N2C(=S)NC3(C)c2ccccc2)cc1` (configuration not stated), the inhibition is -26.3% (inactive).

Turning to `O=C(O)c1cccc(Nc2cc(Cl)c3nonc3c2[N+](=O)[O-])c1`, the inhibition was 4.3% (inactive).

Consider `CSc1sc2ccccc2[n+]1CCCS(=O)(=O)[O-]`, for which the inhibition was 21.2% (inactive).

Take `CCNC(=S)N=Nc1c(O)n(Cc2ccc(Cl)cc2)c2ccccc12`: the inhibition is -4.3% (inactive).

Regarding `COc1c(F)c(F)c(C(=O)O)c(Nc2ccccc2)c1F`, the inhibition is 4.7% (inactive).

For `Oc1ccc2ccccc2c1/C=N/c1nccs1`, the inhibition was -15.8% (inactive).

Turning to `Cc1csc(NC(=O)CCCc2cccs2)n1`, the inhibition was 1.1% (inactive).

Regarding `CCC(=O)Nc1ccc(C(=O)n2ccc(C)n2)cc1`, the inhibition was 5.2% (inactive).

Turning to `C/C(=N\Nc1nc2ccccc2[nH]1)c1ccccn1`, the inhibition was 91.3% (active).

As for `CC(Oc1ccccc1)C(=O)Nc1nnc(S(=O)(=O)Nc2ccccc2)s1` (configuration not stated), the inhibition is -37.1% [at 20 µM] (inactive).

As for `COC(=O)c1cn(NC(=O)/C=C/c2cc(OC)ccc2OC)c(=O)c2ccccc12`, the inhibition is -8.8% (inactive).

`N#CC(C#N)=C1C=CC=CN1/C(=C\c1ccccc1)C(=O)c1cccs1`: the inhibition was -1% (inactive).

Turning to `COC(=O)CC(N)c1ccc(OC)c2ccccc12` (configuration not stated), the inhibition was 15.2% (inactive).

For the compound `NC(=S)N=Nc1c(O)[nH]c2ccccc12`, the inhibition is 18.5% (inactive).

For the compound `C/C(=N\NC(=O)C(c1ccccc1)c1ccccc1)c1ccc(O)cc1`, the inhibition is -26.8% [at 20 µM] (inactive).

Take `O=C1c2cccc3cccc(c23)C(=O)N1/N=C/c1ccc(O)cc1O`: the inhibition was -17.5% (inactive).

Take `COc1ccc(CCC(N)=O)cc1OC`: the inhibition was -31.9% (inactive).

For the compound `O=C(CSc1ccc2nnc(-c3ccccn3)n2n1)NCc1ccco1`, the inhibition is -19.3% (inactive).

As for `Oc1c(C(c2ccccn2)N2CCCCC2)cc(Cl)c2cccnc12` (configuration not stated), the inhibition is -6.4% (inactive).

As to `O=C(COC(=O)c1c(F)cccc1F)NCCNC(=O)COC(=O)c1c(F)cccc1F`, the inhibition was -58.8% (inactive).

With `COc1cccc(N=Nc2ccc(O)c3ncccc23)c1`, the inhibition was 62.9% (active).

Consider `O=C(N/N=C/c1ccccn1)c1ccccc1`, for which the inhibition is 30.7% (inactive).

On to `O=C(NNC(=O)C1CC=CCC1C(=O)O)c1cccs1` (configuration not stated), for which the inhibition was 30.6% (inactive).

For the compound `Fc1ccc(-c2ccnc(=S)[nH]2)cc1`, the inhibition was 2.9% (inactive).

`CC(C)(C)C(=O)/C(C#N)=C/c1cccs1`: the inhibition is 1.1% (inactive).

As for `COc1ccc(C[C@@H]2CN3C(=NC[C@@H]3C)N2C[C@H](C)NC(=O)c2ccc(C)c(Br)c2)cc1`, the inhibition is 40% (inactive).

For `Cc1cccc(Cc2cnc(NC(=O)c3ccc(C)o3)s2)c1`, the inhibition is -9.9% (inactive).

On to `CC(C)CCn1nnnc1CN1CCN(c2ccc(F)cc2)CC1`, for which the inhibition is -16.4% [at 20 µM] (inactive).

Regarding `COc1cccc(-n2nc(C#N)c(Cl)cc2=O)c1`, the inhibition was 32.8% (inactive).

On to `CCCCn1c(-c2cccs2)nc2oc3ccccc3c(=O)c2c1=O`, for which the inhibition is 17.8% (inactive).

For the compound `COc1cccc(C(=O)Oc2cc(C)[nH]c(=O)c2[N+](=O)[O-])c1OC`, the inhibition was 6.3% (inactive).

For `Cn1c(CNC(=O)c2ccco2)nnc1SCC(=O)c1ccccc1`, the inhibition is 0.9% (inactive).

For `Cc1nc(NC(=O)CSC2=NCCS2)sc1C(=O)N(C)C`, the inhibition was -22.6% (inactive).

For the compound `CCNc1cc(Nc2c(C)n(C)n(-c3ccccc3)c2=O)c([N+](=O)[O-])c2nonc12`, the inhibition is 13.1% (inactive).

For `C/C(=N\Nc1nc(Cl)c(Cl)cc1Cl)c1ccc(S(=O)(=O)NCc2ccco2)cc1`, the inhibition is -56.4% (inactive).

For the compound `CC(=O)Nc1ccc(S(=O)(=O)Nc2cccc3cccnc23)cc1`, the inhibition was -32.6% (inactive).

For the compound `Cc1ccc(OCc2ccccc2C)c([N+](=O)[O-])n1`, the inhibition is -33% (inactive).

Consider `NS(=O)(=O)c1ccc(NC(=O)Nc2ccc(S(N)(=O)=O)cc2)cc1`, for which the inhibition was 27.6% (inactive).

In the case of `Cn1c(CNC(=O)c2ccccc2F)nnc1SCC(=O)NCc1ccccc1`, the inhibition was -10.1% (inactive).

For `O=C(Nc1nccs1)c1sc2ccccc2c1Cl`, the inhibition is -49.2% (inactive).

Take `Cc1cccnc1Nc1nc(-c2ccc(O)cc2)cs1`: the inhibition was 17.8% (inactive).

As to `COc1ccc(C)cc1NC(=O)CN(c1ccc(F)cc1)S(C)(=O)=O`, the inhibition was -4.9% (inactive).

For `CCc1cc2c(=O)[nH]c(-c3ccncc3)nc2s1`, the inhibition was -17.3% (inactive).

Consider `Cc1ccc(NC(=O)Cn2cc(S(=O)(=O)c3ccc(F)cc3)c(=O)c3cc(F)ccc32)cc1`, for which the inhibition was -36.8% (inactive).

For the compound `Cc1ccc(C)c(N=Nc2ccc(O)c3ncccc23)c1`, the inhibition was 60.4% (active).

As for `Cc1ccc(CN(C(=O)Cn2nnc3ccccc32)C(C(=O)NCc2ccco2)c2cccs2)cc1` (configuration not stated), the inhibition is 17.9% (inactive).

For `Oc1c(CN2CCN(c3ccccc3)CC2)cc(Br)c2cccnc12`, the inhibition is 64% (active).

Regarding `C/C=C(/C)C(=O)O[C@@H]1c2cc3c(c(OC)c2-c2c(cc(OC)c(OC)c2OC)[C@@H](OC(C)=O)[C@@H](C)[C@H]1C)OCO3`, the inhibition was 10.7% (inactive).

Take `NC(=S)c1ncc(C(F)(F)F)cc1Cl`: the inhibition is -11.8% (inactive).

Consider `O=C1/C(=C/c2ccco2)SC(=S)N1c1cccnc1`, for which the inhibition is -2.4% (inactive).

`CC(=O)N1CCc2cc(S(=O)(=O)NC(Cc3ccccc3)C(=O)NCCN3CCCCC3C)ccc21` (configuration not stated): the inhibition was 15% (inactive).
